# Results: PubChem BioAssay AID2390 (National Center for Advancing Translational Sciences (NCATS), 2010)
# Some of the results follow. Results filed as inconclusive are left out. Active and inactive are the calls of the source. Calls come from the whole dose curve; as a rule, active = well fitted inhibition curve with a large enough effect; inconclusive = small, poorly fitted or top-dose-only effect; inactive = no such curve, though single readings can be large or run the other way.
# Target: Regulator of G-protein signaling 12 (Homo sapiens) (UniProt O14924)
# Assay: Confirmation qHTS Assay for Inhibitors of RGS12 GoLoco Motif Activity (Red Fluorophore)
# Settings: Gai1/rhodamine-RGS12 GoLoco peptide fluorescence polarization; series mostly up to 57.1 µM; activity, negative = inhibition: at the top concentration
# From the text: G-protein-coupled receptors (GPCRs) are major targets for drug discovery. The regulator of G-protein signaling (RGS)-protein family has important roles in GPCR signal transduction. RGS proteins contain a conserved RGS-box, which is often accompanied by other signaling regulatory elements. RGS proteins accelerate the deactivation of G proteins to reduce GPCR signaling; however, some also have an effector function and transmit signals. Combining GPCR agonists with RGS inhibitors should potentiate responses, and could markedly increase the agonist's regional specificity. The diversity of RGS proteins with highly localized and dynamically regulated distributions in brain makes them attractive targets for pharmacotherapy of central nervous system disorders. […] A complex of Gai1 and fluorescently labeled G-alpha-binding peptide (the "GoLoco motif") derived from RGS12 is incubated with library members. Inhibitors of the binding are detected by a decrease in the fluorescence polarization (FP) of the fluorophore. Protein was supplied by Prof. David Siderovski, University of North Carolina at Chapel Hill. This BioAssay is a confirmatory run of primary qHTS protocol (AID: 880). See following reference for more details: Kimple AJ, et al. Comb Chem High Throughput Screen. 2008 Jun;11(5):396-409. Assay Submitter: Siderovski, David P, University of North Carolina at Chapel Hill Screening Center PI: Austin, C.P. Screening Center: NIH Chemical Genomics Center [NCGC] NIH Grant: NS053754-01
# Reagents/Controls: Assay Buffer: 10 mM Tris-HCl, 150 mM NaCl, 0.1 mM GDP (prepared fresh), and 0.05% NP40 at pH 7.5. […] 15 nM Rhodamine labeled peptide/25 nM protein in columns 1, 2, 5 - 48. Titration of unlabeled peptide control ([H][…][NH2], custom synthesized and HPLC-purified by Tufts University Core Facility) from 20 mM, then 1:2 dilution, 16-point in duplicate, pin-transferred to column 2, rows 1 to 32. Column 1 is neutral. Rhodamine-labeled peptide (Rhodamine-[…]-NH2) was custom-synthesized and HPLC-purified by Invitrogen (Carlsbad, CA). Assay Steps. Four uL of reagents were dispensed to 1536-well Greiner black solid-bottom plates. Compounds and controls (23 nL) were transferred via Kalypsys PinTool. The plates were incubated for 10 min at room temperature, and then read on ViewLux (Perkin-Elmer) High-throughput CCD imager using BODIPY for the rhodamine-labeled decapeptide probe. During dispense, reagent bottles were kept submerged into 4 deg C water bath and all liquid lines were covered with aluminum foil to minimize probe and protein degradation. All screening operations were performed on a Kalypsys robotic system (Kalypsys, Inc., San Diego, CA) containing one RX-130 and two RX-90 anthropomorphic robotic arms.
# Sequence of Regulator of G-protein signaling 12 (Homo sapiens) (O14924 whole entry, looked up): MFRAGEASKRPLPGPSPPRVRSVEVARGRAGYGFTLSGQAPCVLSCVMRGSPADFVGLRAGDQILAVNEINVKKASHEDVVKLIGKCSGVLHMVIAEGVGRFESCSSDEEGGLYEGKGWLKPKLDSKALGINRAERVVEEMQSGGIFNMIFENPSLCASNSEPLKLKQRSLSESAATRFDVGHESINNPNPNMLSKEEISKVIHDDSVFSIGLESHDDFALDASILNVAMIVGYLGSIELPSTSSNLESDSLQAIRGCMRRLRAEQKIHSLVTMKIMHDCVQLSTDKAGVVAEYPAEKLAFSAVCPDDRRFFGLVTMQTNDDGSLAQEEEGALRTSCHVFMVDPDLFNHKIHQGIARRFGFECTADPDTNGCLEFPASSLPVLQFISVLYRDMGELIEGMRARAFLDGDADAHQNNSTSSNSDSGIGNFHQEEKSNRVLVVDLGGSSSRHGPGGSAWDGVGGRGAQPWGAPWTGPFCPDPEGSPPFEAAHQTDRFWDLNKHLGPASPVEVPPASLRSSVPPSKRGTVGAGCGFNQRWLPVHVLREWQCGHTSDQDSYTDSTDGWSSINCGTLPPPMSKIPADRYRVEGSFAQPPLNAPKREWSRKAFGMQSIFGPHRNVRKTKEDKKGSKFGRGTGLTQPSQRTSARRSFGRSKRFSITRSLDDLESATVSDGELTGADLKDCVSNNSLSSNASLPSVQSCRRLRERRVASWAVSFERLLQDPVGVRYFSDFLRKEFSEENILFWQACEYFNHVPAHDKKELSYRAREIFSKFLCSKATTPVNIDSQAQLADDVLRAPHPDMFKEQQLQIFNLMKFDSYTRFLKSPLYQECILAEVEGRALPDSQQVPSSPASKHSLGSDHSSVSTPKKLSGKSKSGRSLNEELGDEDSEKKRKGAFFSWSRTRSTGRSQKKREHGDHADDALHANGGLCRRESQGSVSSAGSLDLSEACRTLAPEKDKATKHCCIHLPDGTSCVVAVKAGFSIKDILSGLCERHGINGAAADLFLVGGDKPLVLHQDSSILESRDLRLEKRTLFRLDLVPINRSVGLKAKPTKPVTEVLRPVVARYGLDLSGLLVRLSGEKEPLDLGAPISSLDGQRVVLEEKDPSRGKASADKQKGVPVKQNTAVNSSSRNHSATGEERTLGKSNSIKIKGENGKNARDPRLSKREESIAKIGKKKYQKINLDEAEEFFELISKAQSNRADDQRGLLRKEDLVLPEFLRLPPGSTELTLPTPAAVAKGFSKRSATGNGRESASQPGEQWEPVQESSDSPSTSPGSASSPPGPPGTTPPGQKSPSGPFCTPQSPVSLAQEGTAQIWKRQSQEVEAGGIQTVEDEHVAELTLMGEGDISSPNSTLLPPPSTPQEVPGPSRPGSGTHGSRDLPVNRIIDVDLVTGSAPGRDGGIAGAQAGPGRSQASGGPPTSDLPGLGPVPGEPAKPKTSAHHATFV
Compound,"activity, negative = inhibition",Potency
CCn1c(SCC(=O)NCc2ccco2)nnc1-c1ccc(N)cc1,13.1% (inactive),
Cc1nn(C)cc1N1C(=O)c2cccc3c(N)ccc(c23)C1=O,,14.1 µM (active)
Cc1cc2nc3c(=O)n(Cc4ccccc4)c(=O)[nH]c3nc2cc1N,,3.98 µM (active)
O=C(Nc1cccc(Nc2nccc(Nc3cccc(C(F)(F)F)c3)n2)c1)C1CC1,11.2% (inactive),
